Assay results reported in PubChem BioAssay.
For some assays here: Measured potencies and affinities stand elsewhere. Active and inactive are the calls of the source. Unless noted, how the calls were made is not given here.

target: Protein kinase 7 (PK7), Plasmodium falciparum 3D7 (PF3D7_0213400) (UniProt Q7YTF7); experiment: inhibition of Plasmodium PK7 catalytic activity – biochemical, TCAMS antimalarial set, Kinase-Glo luminescence (AID 1159587); details: recombinant PfPK7, Kinase-Glo ATP depletion luminescence
Sequence (Q7YTF7 1-343): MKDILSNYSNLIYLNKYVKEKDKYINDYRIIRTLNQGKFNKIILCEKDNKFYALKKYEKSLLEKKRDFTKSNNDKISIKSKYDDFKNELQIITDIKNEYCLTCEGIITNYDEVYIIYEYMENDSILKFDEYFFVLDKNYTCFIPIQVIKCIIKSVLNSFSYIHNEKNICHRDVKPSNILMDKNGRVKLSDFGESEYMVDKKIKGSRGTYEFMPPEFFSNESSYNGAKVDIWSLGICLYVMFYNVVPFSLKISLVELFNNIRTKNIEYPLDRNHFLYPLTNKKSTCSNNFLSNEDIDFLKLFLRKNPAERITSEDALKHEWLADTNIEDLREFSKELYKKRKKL

outcome, inactive:
CC(C)CCN=C(N)c1ccc(OCCCCCOc2ccc(C(N)=NCCC(C)C)cc2)cc1
COc1ccc2nccc([C@@H](O)CN3CCC(NCc4cn5cc(F)ccc5n4)CC3)c2c1
CS(=O)(=O)c1ccc(CCNCc2ccc(-c3ccc(CN(C(=O)C4CC(=O)c5ccccc54)C4CCN(Cc5ccccc5)CC4)cc3)nc2)cc1 (stereo not given)
Cc1[nH]c(C)c(-c2ccc(C(=O)c3ccc(Cl)cc3)cc2)c(=O)c1Br
CCCNCc1ccc(-c2ccc(CN(CCOC)C(=O)c3ccccc3)cc2)nc1
CC(C)C(NC(=O)Cc1cccc2ccccc12)C(=O)Nc1cccc(C#N)c1 (stereo not given)
COc1ccccc1CCNc1nc(C)cc(N[C@@H](CC(C)C)C(=O)Nc2ccccc2)n1
CCC1(CC)CN(c2ccccc2)c2ccc(O)cc2S(=O)(=O)C1CC(C)C (stereo not given)
O=C(Nc1cc(C(F)(F)F)ccc1Cl)c1ccc(Cn2cc(Br)cn2)cc1
COc1cccc(NC(=O)Nc2ccc(-c3oc(C(=O)NCC(c4ccccc4)N(C)C)cc3-c3ccncc3)cc2)c1 (stereo not given)
CC(Cc1ccc(NC(=O)c2ccc(CNCc3ccccc3)cc2)cc1)N(CCc1cccc(Cl)c1)C(=O)OC(C)(C)C (stereo not given)
NC(=NCCc1ccc(Cl)c(Cl)c1)c1ccc2ccccc2c1
O=C(NC1CCCc2ccccc21)C1CCCN(C(=O)c2ccc(O)c(-c3ccc(Cl)c(Cl)c3)c2)C1 (stereo not given)
CC(C)CNC(=O)c1cncc(-c2ccc(CNCCCc3ccccc3)cc2)c1
O=C(/C=C/c1ccc(Cl)c(Cl)c1)NCCCCCN1CCC(NC(=S)Nc2ccc(F)cc2F)CC1
CN(C)C(C)(C)CN(Cc1ccc(-c2ccc(C(F)(F)F)cc2)cc1)C(=O)Cn1c(CCc2cccc(F)c2F)nc(=O)c2ccccc21
CCc1cccc2c(C#N)cn(CC(=O)Nc3ccc(OC)cc3)c12
COc1ccc2c(CCNc3nc(SC)ncc3C(=O)NCCc3ccc(F)cc3)c[nH]c2c1
COc1ccc(C(=O)[C@H]2C[C@@H]2CN(C)CCC(O)c2ccc(Cl)c(Cl)c2)cc1 (stereo not given in full)
Cc1nc(N)nc(N)c1-c1ccc(Br)cc1
COc1cc(Cc2cnc(N)nc2N)ccc1OCC(=O)Nc1ccc(C)cc1
O=C(/C=C/c1ccc(C(F)(F)F)cc1)NCCCCCN1CCN(C(=O)Nc2ccc(F)c(Cl)c2)CC1
O=C(NCc1cccc(OC(F)(F)F)c1)c1cnc2c(c1)nc(-c1cnc(-c3ccccc3)[nH]1)n2CCc1cnc[nH]1
Cc1cccc2[nH]c(-c3ccc(-c4ccc(CN5CCN(CCN6CCOCC6)CC5)cc4)cc3)nc12
Cc1nc(NCCCn2ccnc2)cc(-c2cncc(-c3ccc(OC(F)(F)F)cc3)c2)n1
Oc1ccc2[nH]cc(C3CCN(CCC(c4ccccc4)c4ccccc4)CC3)c2c1
COc1ccc2nccc(N3CCC(NCCNCc4ccc5c(n4)NC(=O)CS5)C3)c2n1 (stereo not given)
COc1cc(C)nc2ccc(NC(=O)c3ccc(C(=O)Nc4ccc5nc(C)cc(OC)c5c4)cc3)cc12
Cn1nc(-c2cccc(CN[C@@H]3CCc4ccc(O)cc43)c2)c2cnc(NC3CCCC3)nc21
Oc1ccc(CCNc2nc(NCCCOc3ccccc3-c3cccnc3)nc(N3CCNCC3)n2)cc1
CC(C)N1CCN(C(CN2CCN(CCCOc3cccc4ccccc34)CC2)c2ccc(F)cc2)CC1 (stereo not given)
O=C(Nc1cccc([N+](=O)[O-])c1)Nc1ccc(Cl)c(C(F)(F)F)c1
NC1CCN(c2nc(NCCCc3ccc(O)cc3)nc(NCc3ccccc3-c3ccc(C(F)(F)F)cc3)n2)CC1
CCc1ccc(-c2nc3cc(NC(=O)c4cc([N+](=O)[O-])cc([N+](=O)[O-])c4)ccc3o2)cc1
FC(F)(F)c1ccc2nc(-c3ccc(-c4ccc(CNCc5cnn(-c6ccccc6)n5)cc4)cc3)[nH]c2c1
Cc1ccc(C(=O)Nc2ccc(Nc3ccnc4cc(-c5ccccn5)ccc34)cc2O)cc1
COc1ccc(-c2ccc(NC(=O)c3ccc(C#N)cc3)cc2)cc1CN(C)CCN(C)C
COc1cccc(-c2ccc3c(-c4ccc(F)cc4)cnc(N)c3c2)c1
COc1ccc(CNC(=O)NC2CCN(c3ccnc(Nc4ccc(F)cc4)n3)CC2)cc1
O=C(NCCc1ccccc1)N(Cc1ccc(-c2cccc(CN3CCNCC3)c2)cc1)C1CCN(Cc2ccccc2)CC1

target: Calcium-dependent protein kinase 4 (Plasmodium falciparum (isolate 3D7)) (UniProt Q8IBS5); experiment: PfCDPK4 kinase inhibitors, biochemical, TCAMS library (AID 1159588; cut-off not given, nearly all actives have IC50 up to about 0.91 µM); details: recombinant PfCDPK4, Kinase-Glo ATP depletion luminescence
Sequence (Q8IBS5 whole entry, looked up): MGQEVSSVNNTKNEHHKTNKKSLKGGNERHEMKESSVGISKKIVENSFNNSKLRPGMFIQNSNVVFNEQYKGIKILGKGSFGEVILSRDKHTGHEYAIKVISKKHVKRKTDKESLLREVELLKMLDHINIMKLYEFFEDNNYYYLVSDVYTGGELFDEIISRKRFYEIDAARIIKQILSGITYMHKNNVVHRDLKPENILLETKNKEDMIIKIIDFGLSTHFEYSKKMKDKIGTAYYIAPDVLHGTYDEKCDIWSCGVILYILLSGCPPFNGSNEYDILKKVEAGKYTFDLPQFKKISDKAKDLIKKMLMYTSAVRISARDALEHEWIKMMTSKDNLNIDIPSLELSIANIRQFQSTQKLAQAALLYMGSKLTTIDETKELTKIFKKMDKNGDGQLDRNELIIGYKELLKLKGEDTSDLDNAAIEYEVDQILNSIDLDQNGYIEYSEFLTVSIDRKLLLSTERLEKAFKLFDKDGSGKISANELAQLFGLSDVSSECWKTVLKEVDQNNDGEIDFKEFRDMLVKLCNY

outcome, inactive:
CC(C)CCN=C(N)c1ccc(OCCCCCOc2ccc(C(N)=NCCC(C)C)cc2)cc1
COc1ccc2nccc([C@@H](O)CN3CCC(NCc4cn5cc(F)ccc5n4)CC3)c2c1
CS(=O)(=O)c1ccc(CCNCc2ccc(-c3ccc(CN(C(=O)C4CC(=O)c5ccccc54)C4CCN(Cc5ccccc5)CC4)cc3)nc2)cc1 (stereo not given)
Cc1[nH]c(C)c(-c2ccc(C(=O)c3ccc(Cl)cc3)cc2)c(=O)c1Br
CCCNCc1ccc(-c2ccc(CN(CCOC)C(=O)c3ccccc3)cc2)nc1
CC(C)C(NC(=O)Cc1cccc2ccccc12)C(=O)Nc1cccc(C#N)c1 (stereo not given)
COc1ccccc1CCNc1nc(C)cc(N[C@@H](CC(C)C)C(=O)Nc2ccccc2)n1
CCC1(CC)CN(c2ccccc2)c2ccc(O)cc2S(=O)(=O)C1CC(C)C (stereo not given)
O=C(Nc1cc(C(F)(F)F)ccc1Cl)c1ccc(Cn2cc(Br)cn2)cc1
COc1cccc(NC(=O)Nc2ccc(-c3oc(C(=O)NCC(c4ccccc4)N(C)C)cc3-c3ccncc3)cc2)c1 (stereo not given)
CC(Cc1ccc(NC(=O)c2ccc(CNCc3ccccc3)cc2)cc1)N(CCc1cccc(Cl)c1)C(=O)OC(C)(C)C (stereo not given)
NC(=NCCc1ccc(Cl)c(Cl)c1)c1ccc2ccccc2c1
O=C(NC1CCCc2ccccc21)C1CCCN(C(=O)c2ccc(O)c(-c3ccc(Cl)c(Cl)c3)c2)C1 (stereo not given)
CC(C)CNC(=O)c1cncc(-c2ccc(CNCCCc3ccccc3)cc2)c1
O=C(/C=C/c1ccc(Cl)c(Cl)c1)NCCCCCN1CCC(NC(=S)Nc2ccc(F)cc2F)CC1
CN(C)C(C)(C)CN(Cc1ccc(-c2ccc(C(F)(F)F)cc2)cc1)C(=O)Cn1c(CCc2cccc(F)c2F)nc(=O)c2ccccc21
CCc1cccc2c(C#N)cn(CC(=O)Nc3ccc(OC)cc3)c12
COc1ccc2c(CCNc3nc(SC)ncc3C(=O)NCCc3ccc(F)cc3)c[nH]c2c1
COc1ccc(C(=O)[C@H]2C[C@@H]2CN(C)CCC(O)c2ccc(Cl)c(Cl)c2)cc1 (stereo not given in full)
Cc1nc(N)nc(N)c1-c1ccc(Br)cc1
COc1cc(Cc2cnc(N)nc2N)ccc1OCC(=O)Nc1ccc(C)cc1
O=C(/C=C/c1ccc(C(F)(F)F)cc1)NCCCCCN1CCN(C(=O)Nc2ccc(F)c(Cl)c2)CC1
O=C(NCc1cccc(OC(F)(F)F)c1)c1cnc2c(c1)nc(-c1cnc(-c3ccccc3)[nH]1)n2CCc1cnc[nH]1
Cc1cccc2[nH]c(-c3ccc(-c4ccc(CN5CCN(CCN6CCOCC6)CC5)cc4)cc3)nc12
Cc1nc(NCCCn2ccnc2)cc(-c2cncc(-c3ccc(OC(F)(F)F)cc3)c2)n1
Oc1ccc2[nH]cc(C3CCN(CCC(c4ccccc4)c4ccccc4)CC3)c2c1
COc1ccc2nccc(N3CCC(NCCNCc4ccc5c(n4)NC(=O)CS5)C3)c2n1 (stereo not given)
COc1cc(C)nc2ccc(NC(=O)c3ccc(C(=O)Nc4ccc5nc(C)cc(OC)c5c4)cc3)cc12
Cn1nc(-c2cccc(CN[C@@H]3CCc4ccc(O)cc43)c2)c2cnc(NC3CCCC3)nc21
Oc1ccc(CCNc2nc(NCCCOc3ccccc3-c3cccnc3)nc(N3CCNCC3)n2)cc1
CC(C)N1CCN(C(CN2CCN(CCCOc3cccc4ccccc34)CC2)c2ccc(F)cc2)CC1 (stereo not given)
O=C(Nc1cccc([N+](=O)[O-])c1)Nc1ccc(Cl)c(C(F)(F)F)c1
NC1CCN(c2nc(NCCCc3ccc(O)cc3)nc(NCc3ccccc3-c3ccc(C(F)(F)F)cc3)n2)CC1
CCc1ccc(-c2nc3cc(NC(=O)c4cc([N+](=O)[O-])cc([N+](=O)[O-])c4)ccc3o2)cc1
FC(F)(F)c1ccc2nc(-c3ccc(-c4ccc(CNCc5cnn(-c6ccccc6)n5)cc4)cc3)[nH]c2c1
Cc1ccc(C(=O)Nc2ccc(Nc3ccnc4cc(-c5ccccn5)ccc34)cc2O)cc1
COc1ccc(-c2ccc(NC(=O)c3ccc(C#N)cc3)cc2)cc1CN(C)CCN(C)C
COc1cccc(-c2ccc3c(-c4ccc(F)cc4)cnc(N)c3c2)c1
COc1ccc(CNC(=O)NC2CCN(c3ccnc(Nc4ccc(F)cc4)n3)CC2)cc1
O=C(NCCc1ccccc1)N(Cc1ccc(-c2cccc(CN3CCNCC3)c2)cc1)C1CCN(Cc2ccccc2)CC1
